Experimental data as given in PubChem BioAssay AID504332 (National Center for Advancing Translational Sciences (NCATS), 2011).
Screen size: about 350,000 compounds; about 31,000 (8.9%) were called active. Inconclusive results (about 15%) are left out. This is one part of a sample in which actives are shown more often than they occur. Calls follow the shape of the dose curve; as a rule, active = well fitted inhibition curve with a large enough effect; inconclusive = small, poorly fitted or top-dose-only effect; inactive = no such curve, though single readings can be large or run the other way.

These molecules were tested against Histone-lysine N-methyltransferase EHMT2 (Homo sapiens) (UniProt Q96KQ7) (assay: qHTS Assay for Inhibitors of Histone Lysine Methyltransferase G9a). Settings: G9a H3K9 monomethylation, AlphaScreen, 2 h; series mostly up to 59 µM.
Chain of Histone-lysine N-methyltransferase EHMT2 (Homo sapiens) (Q96KQ7 913-1193 limits assumed): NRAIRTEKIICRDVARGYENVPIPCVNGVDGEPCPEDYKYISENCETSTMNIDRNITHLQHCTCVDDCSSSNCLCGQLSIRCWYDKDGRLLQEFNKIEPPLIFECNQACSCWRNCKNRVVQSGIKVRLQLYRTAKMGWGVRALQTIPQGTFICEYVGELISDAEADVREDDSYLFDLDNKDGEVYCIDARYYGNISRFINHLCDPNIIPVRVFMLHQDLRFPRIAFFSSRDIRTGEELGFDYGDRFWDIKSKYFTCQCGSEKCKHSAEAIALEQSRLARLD
Summary of the method: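 Chemiluminescent proximity detection of H3K9 monomethylation, read after 10 min bead incubation in the dark. Reaction: 20 nM G9a, 500 nM biotin-H3K9 peptide, 20 uM SAM cofactor, 2 h, room temperature, following 15 min enzyme-compound preincubation.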
% is scaled to controls: 0 for no effect and ±100 for the full control effect; potency is read from the fitted curve at half-maximal effect.
Also: nearly all actives have a fitted effect of over 75% in size.

Potency, active:
O=[N+]([O-])c1cc([N+](=O)[O-])c(Oc2cc(F)cc(F)c2F)cc1NN1CCCCC1 15.8 µM
COC(=O)c1nc(NC(=O)c2ccc(F)cc2)n[nH]1 35.5 µM
COc1ccc(S(=O)(=O)n2nc(C)c(S(=O)(=O)N3CCOCC3)c2C)cc1 79.4 µM
CCN(c1ccccc1)S(=O)(=O)c1cccc(C(=O)O)c1 79.4 µM
O=C(NNc1ccccn1)c1ccc(Cl)nc1 3.55 µM
C=C(C)CNC(=S)N/N=C/c1ccccc1OCC(=O)O 11.2 µM
Nn1c(SCC(=O)NC2CCCC2)nnc1-c1ccccc1F 50.1 µM
CCc1nc(C)cn1S(=O)(=O)c1cc(OC)c(C)cc1C 44.7 µM
COCCCn1c(SCC(=O)Nc2oc(C)c3c(C)n[nH]c(=O)c23)nc2sc3c(c2c1=O)CCC3 6.31 µM
Cc1nc2ccc(C(=O)N/N=C/c3ccc(O)cc3)cc2[nH]1 79.4 µM
CCOC(=O)c1sc(NC(=O)CSc2nc(O)c(Cc3ccccc3)c(=O)[nH]2)nc1C 50.1 µM
CC(=O)Nn1cc2c(=O)n(C)c(=O)n(C)c2c1 35.5 µM
S=C(NN=C1CCN(Cc2ccccc2)CC1)NC1CCCCC1 50.1 µM
Nc1ccc(OCC(O)C[n+]2ccc(CCS(=O)(=O)[O-])cc2)cc1 (centres undefined) 39.8 µM
COc1ccc(N=Cc2c(O)[nH]c3ccccc23)cc1OC 50.1 µM
CCOc1ccc(C(O)Cn2c(=N)n(CCN3CCCCC3)c3ccccc32)cc1 (centres undefined) 50.1 µM
COc1ccc(OC)c(-n2cc3c(=O)n(C)c(=O)n(C)c3c2)c1 50.1 µM
CNc1ccc(SC#N)cc1 44.7 µM

Potency, inactive:
CC(=O)NCCC(=O)Nc1cc(S(=O)(=O)N2CCOCC2)ccc1N1CCOCC1
CCCC12CN3CC(C)(CN(C1)C3c1ccccc1Cl)C2=O (centres undefined)
CCOC(=O)c1ccc(NC(=O)CC2C(=O)N(c3ccccc3)C(=O)N2Cc2cccs2)cc1 (centres undefined)
Cc1ccc(Cn2c(CCCNC(=O)C3CCCCC3)nc3ccccc32)cc1
c1ccc(Nc2n[nH]nc2-c2ccccc2)cc1
O=S(=O)(NCC1CCCO1)c1ccc2ccccc2c1 (centres undefined)
CC(C)CN(C(=O)c1ccc2c(c1)OCO2)C1CCS(=O)(=O)C1 (centres undefined)
COCCSc1nnc(NC(=O)CCS(=O)(=O)Cc2ccccc2)s1
Cc1ccc(-n2ncc3c(N4CCC(C(N)=O)CC4)ncnc32)cc1
O=C(CCCN1C(=O)/C(=C/c2ccco2)SC1=S)Nc1ccccc1
COc1ccc(CCNC(=O)CCC(=O)NC2CCCCC2)cc1OC
CCc1nnc(NC(=O)/C=C/c2ccc(C)o2)s1
COc1ccc(CNC(=O)C(c2ccc(O)cc2)N(Cc2ccco2)C(=O)c2snc(C(N)=O)c2N)cc1 (centres undefined)
Cc1ccc(C(=O)Nc2ccc(OCc3cc(=O)n4c5c(sc4n3)CCCC5)cc2)cc1
CC(=O)N1CCCc2cc(S(=O)(=O)N3CCC(C(=O)NC4CCCCC4)CC3)ccc21
CCc1ccc(NC(=O)c2cc(S(=O)(=O)NC3CCCCCC3)ccc2F)cc1
CC(CN1CCOCC1)c1ccccc1 (centres undefined)
O=C(NC1CC(=O)N(c2ccc(F)cc2)C1)C1CCCCC1 (centres undefined)
CCOc1ccc(-c2nonc2NC(=O)c2oc3ccc(CC)cc3c2C)cc1
COc1ccccc1CNC(=O)CCCCn1c(=O)c2ccccc2n(CC(=O)Nc2cc(Cl)ccc2C)c1=O
O=C(Cc1ccc(Cl)cc1)NCC(c1cccs1)S(=O)(=O)c1ccc(Cl)cc1 (centres undefined)
NC(=O)c1ccc(Nc2ccc3c(c2)CCC3)c([N+](=O)[O-])c1
O=C(NCCN1CCN(C(=O)c2cccc([N+](=O)[O-])c2)CC1)C(=O)NCc1ccc(Cl)cc1
Cc1cc(C)cc(NC(=O)N2CCCCCCC2)c1
CN(CC(=O)Nc1cccc(F)c1)C(=O)CC1CCCC1
CCCn1nc(C(=O)NNC(=O)CCOc2ccccc2OCC)c2ccccc2c1=O
CCC1CCCCN1C(=O)Cn1c(=O)n(CCCCCC(=O)NCc2ccccc2)c(=O)c2sccc21 (centres undefined)
Cc1ccc(CNC(=O)CCC(=O)N2Cc3ccccc3Oc3ncccc32)cc1
COc1ccc(CCNC(=S)N2CCN(S(=O)(=O)c3ccc(Cl)cc3)CC2)cc1
Cc1ccc(-n2ncc3c(NCCCn4ccnc4)ncnc32)cc1Cl
CC1(C)N=C(SCc2ccccc2Cl)c2ccccc2N1
O=C(COc1ccc(Cl)cc1)Nc1ccc2c(c1)OCO2
C=CCNc1nnc(C)c2ccccc12
CCOc1ccc(NC(=O)CN(C)C(=O)Cc2sc(C)nc2-c2ccc(F)cc2)cc1OCC
CC1CCN(S(=O)(=O)c2nnc(NC(=O)COc3ccccc3F)s2)CC1
COc1ccc(CC(=O)NCC(=O)N/N=C/c2cc(Br)ccc2OC)cc1
COC(=O)c1ccc(CNC(=O)c2ccc3oc(C(C)C)nc3c2)cc1
O=C(NCCS(=O)(=O)NCc1ccc(F)cc1)c1ccccc1
Cc1ccc2[nH]c(=O)c(CN(CCCN(C)C)C(=O)Nc3cccc(Cl)c3)cc2c1
Cc1ccc(OCC(=O)Nc2ccccc2C(=O)NC2CC2)cc1C
CCOc1cc(C2c3c(-c4ccc(Br)cc4)n[nH]c3C(=O)N2c2ccc(Cl)cc2)ccc1O (centres undefined)
COc1ccc(NC(=O)C2CCN(S(=O)(=O)c3ccc4[nH]c(=O)oc4c3)CC2)c(OC)c1
COCCNC(=O)CSc1nc(-c2ccccc2)[nH]c1-c1ccc(C)cc1
COc1ccccc1CCNC(=O)C(=O)NCCC1CCCCN1S(=O)(=O)c1cccs1 (centres undefined)
O=C(COc1ccc(Cl)cc1)Nc1ccc2oc(=O)ccc2c1
CC(C)C(=O)Nc1ccc2oc(=O)ccc2c1
CC(=O)c1ccc(S(=O)(=O)NC2CC(=O)N(c3ccc4c(c3)OCCO4)C2)cc1 (centres undefined)
O=C(/C=C/c1ccc(Cl)cc1)Nc1ccc(S(=O)(=O)Nc2ncccn2)cc1
CCc1ccc(OC(C)C(=O)Nc2ccc(S(=O)(=O)Nc3cc(C)on3)cc2)cc1 (centres undefined)
O=c1cnnc(Nc2ccccc2)[nH]1
CS(=O)(=O)N1CCc2cc(C(=O)Nc3ccccc3Br)ccc21
Cc1nnc2sc(-c3ccco3)nn12
CCc1ccc(Nc2nn3c(=O)c4cc5c(cc4nc3s2)OCO5)cc1
O=C(c1ccccn1)c1ncc(C(F)(F)F)cc1Cl
CCN(CC)CCCNC(=S)N(CCO)Cc1cc2cc3c(cc2[nH]c1=O)OCO3
CCc1cc2c(cc3c(=O)n(CC(=O)NCc4cccc(Cl)c4)nc(CC)n32)s1
Cc1nn(C)c(C)c1NS(=O)(=O)c1ccc(OC(F)(F)F)cc1
CCN(CC(=O)Nc1cc(Cl)ccc1C)C(=O)CSCc1ccccc1
CCOc1ccc(NC(=O)NNC(=O)c2ccc(Cl)cc2Cl)cc1
Nc1c(C(=O)O)cnn1-c1ccccc1
Cc1ccc(-c2cc(=O)c3ccc(Cl)cc3[nH]2)cc1
COc1ccccc1N=Cc1c(O)c2ccccc2oc1=O
CCOC(=O)c1c(-c2ccccc2)csc1NC(=S)NC(=O)c1ccccc1
CCCCNC(=O)CCNC(=O)c1ccc(C(C)(C)C)cc1
Cc1nc2ccccc2c(=O)n1-c1ccc(NS(=O)(=O)c2ccc(F)cc2F)cc1
O=C(COC(=O)c1ccccc1C(=O)N1CCN(c2ccccc2)CC1)NCc1ccccc1
S=C(NCCc1ccccc1)N1CCCCC1
O=C1CCN(C(=S)NCCc2ccccc2)CC1
CCCc1cc(=O)[nH]c(SCC(=O)c2c(N)n(CC(C)C)c(=O)n(C)c2=O)n1
Cc1ccc(S(=O)(=O)NCC(=O)OCC(=O)N2CCc3ccccc32)cc1
CN(Cc1ccccc1)C(=O)c1cc2c(=O)n(C)c3ccccc3c2s1

activity, negative = inhibition, inactive:
C=CCNc1nc(N)c([N+](=O)[O-])c(NC2CCCCC2)n1 -5.17% [at 102 µM]
COc1ccc(S(=O)(=O)N2CCCC2CNC(=O)C(=O)NC2CC2)cc1 (centres undefined) 4.18% [at 0.501 µM]
COC(=O)C(C)C1Sc2ccccc2NC1=O (centres undefined) 14.7% [at 12.7 µM]
O=C(CN1CCN(S(=O)(=O)c2ccc(F)cc2)CC1)NC1CC1 6.21% [at 102 µM]
CCOC(=O)c1cc(C(C)C)sc1NC(=O)COC(=O)c1nccnc1N -18.5% [at 0.501 µM]
Cc1ccc(OCc2n[nH]c(=S)n2-c2ccc(C)cc2)cc1 18.9% [at 102 µM]
N#Cc1ccc(C2=CC(=O)C[C@H](c3ccc(Cl)cc3)C2)cc1 -28.8% [at 0.501 µM]
O=C(COC(=O)Cn1[nH]c(=O)c2ccccc2c1=O)Nc1c(Cl)cccc1C(F)(F)F 2.11% [at 0.501 µM]
O=C(NCC(c1cccs1)N1CCOCC1)c1cc(Cl)ccc1[N+](=O)[O-] (centres undefined) 3.96% [at 0.501 µM]
Cc1cc(C)cc(C(=O)NCC(=O)OCC(=O)N2CCCCC2)c1 14.1% [at 102 µM]
